Measured values as given in PubChem BioAssay AID743262 (National Center for Advancing Translational Sciences (NCATS), 2014).
Out of some 1,300 compounds screened, about 25 (2%) were called active. Roughly 9% stayed inconclusive and do not appear here. Calls follow the shape of the dose curve; as a rule, active = well fitted activation curve with a large enough effect; inconclusive = small, poorly fitted or top-dose-only effect; inactive = flat fitted curve, though single readings scatter. The sample as a whole holds a higher share of actives than the screen did.

Molecular target: Glucagon-like peptide 1 receptor (Homo sapiens) (UniProt P43220)
Assay: qHTS of GLP-1 Receptor Agonists: Hit Validation; as to activation: % of control where 0% means no effect
Settings: HEK293 GLP-1R, cAMP-response luciferase, 4-6 h; series mostly up to 46.1 µM; activation: at the top concentration
Excerpt: The overall goal of this project was to develop a novel assay for discovering small molecule ligands for class B1 G protein-coupled receptors (GPCRs). Very few agonists (or inverse agonists) with generally weak activity for this entire group of physiologically important receptors are known to date. To establish proof-of-principle that this critical bottleneck can be overcome with a suitable screening approach, our studies focused on the class B1 receptor for glucagon-like peptide-1 (GLP-1R), a potential therapeutic target for diabetes and neurodegenerative disease. The assay was developed in a "mix and measure" format using a cell-based functional readout. Toward this goal, stably transfected HEK293 cell clones were established that co-express (i) a cAMP-responsive luciferase reporter gene, and (ii) GLP-1Rs that upon ligand interaction either stimulate (agonists) or inhibit (inverse agonists) luciferase activity. In different cell lines to be used for screening, expressed GLP-1Rs are specifically optimized for high sensitivity detection of either weak agonists (hypersensitive receptor) or inverse agonists (constitutively active receptor mutant). In addition, control cell lines were developed that express either the cAMP-responsive reporter gene without recombinant GLP-1Rs (enabling initial exclusion of GLP-1R independent effects of candidate probes), or the reporter gene together with wild type GLP-1Rs (for confirmation of probe activity at this receptor), or the reporter gene in combination with the constitutively active orphan receptor GPR119 (enabling initial exclusion of GLP-1R independent inhibitory effects of candidate inverse agonists). To that end, this assay was optimized for 1536-well format and screened against the MLSMR. NIH Molecular Libraries Probe Production Network [MLPCN] NIH Chemical Genomics Center [NCGC] Grant: NS064851 PI Name: Martin Beinborn, Tufts Medical Center
In a white solid 1536-well plate, 6 uL of cells are dispensed in DMEM without phenol red, 10% Nu serum, and 1% pen-strep medium. The plates are then incubated for 12 hours at 37 deg C at 5% CO2 before 23 nL of compounds are added. After a 4-6 hr incubation at37 deg C and 5% CO2, 3 uL of detection reagent are added and after a 12 min incubation at RT, a luminescent read is obtained on the ViewLux.
Potency is read from the fitted curve at half-maximal effect.

Glucagon-like peptide 1 receptor (Homo sapiens), sequence (P43220 whole entry, looked up): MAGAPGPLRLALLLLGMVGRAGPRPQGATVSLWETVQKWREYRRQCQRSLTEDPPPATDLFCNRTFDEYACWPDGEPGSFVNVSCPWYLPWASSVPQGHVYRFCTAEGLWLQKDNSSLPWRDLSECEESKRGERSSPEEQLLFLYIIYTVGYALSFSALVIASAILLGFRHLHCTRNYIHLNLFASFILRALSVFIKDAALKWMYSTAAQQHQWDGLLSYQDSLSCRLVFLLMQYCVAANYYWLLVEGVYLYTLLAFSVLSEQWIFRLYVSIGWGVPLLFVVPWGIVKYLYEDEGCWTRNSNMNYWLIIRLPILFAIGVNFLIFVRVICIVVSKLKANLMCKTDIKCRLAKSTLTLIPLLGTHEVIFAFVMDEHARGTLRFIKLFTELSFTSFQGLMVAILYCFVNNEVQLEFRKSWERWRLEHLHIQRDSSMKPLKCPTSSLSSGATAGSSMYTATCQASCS

| SMILES | Potency | activation |
| --- | --- | --- |
| O=c1[nH]cnc2nc(-c3ccc(N(CCCl)CCCl)cc3)[nH]c12 |  | 17.1% (inactive) |
| N#Cc1c(/N=C/c2ccc(O)cc2O)sc2c1C1CCN2CC1 |  | 12.4% (inactive) |
| C[C@@H]1CN([C@H](C)CO)C(=O)CCCn2cc(nn2)CO[C@H]1CN(C)C(=O)Oc1ccc2ccccc2c1 |  | -0.911% (inactive) |
| CC(Cc1ccc(O)cc1)NCC(O)c1ccc(O)c(O)c1 (stereo not given) | 9.2 nM (active) |  |
| CN1CCN=C(c2ccccc2)c2cc(Cl)ccc21 |  | -0.229% (inactive) |
